Source: the supplement of paper PMC12636033
± gives the standard deviation of the averaged measurements. The full ranking holds about 33,000 sequences; the median of “E-score (rank enrichment, -0.5 to 0.5)” is about -0.0068, and the highest 2% start at about 0.24. This excerpt belongs to a sample that is enriched for the highest values.

Test system: muMax20 (Max(13-93) K31hArg/K57hArg, M65Nle)
Test: PBM 8-mer E-score (E-score (rank enrichment, -0.5 to 0.5)); higher = stronger preferential binding
Procedure: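 Protein binding microarray (universal PBM chip covering all 10-mers in fixed probe flanks) with chemically synthesized human Max(13-93) bHLH-LZ analogs (not full-length Max) bearing noncanonical residues (hArg, Tha, Aib, Nle at 65) and aromatic Cys staples. Read-out per 8-mer (and its reverse complement): E-score (rank-based enrichment, -0.5 to 0.5) and Z-score of median probe intensity.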

| Sequence | PBM 8-mer E-score |
| --- | --- |
| ATAATTAA | 0.175 ± 0.05 |
| AAAATCAA | 0.0939 ± 0.085 |
| CTTCGCAC | 0.163 ± 0.037 |
| AATTTGCA | 0.149 ± 0.052 |
| AAACCCAA | 0.265 ± 0.0051 |
| TATTAGAA | 0.268 ± 0.0096 |
| CTATCACA | 0.169 ± 0.029 |
| AGACGTGC | -0.0738 ± 0.042 |
| AAATGTAA | 0.157 ± 0.049 |
| CCTATATC | -0.0516 ± 0.071 |
| GGAAAAAA | 0.136 ± 0.12 |
| CAATTTGG | 0.0732 ± 0.059 |
| CCTTTACA | 0.173 ± 0.094 |
| AAACGGAA | -0.0336 ± 0.073 |
| AAATGTGG | 0.139 ± 0.016 |
| CACCGGCA | -0.12 ± 0.023 |
| CATACCAG | 0.0299 ± 0.094 |
| ATGTATTA | 0.22 ± 0.012 |
| CTTGTATA | 0.136 ± 0.16 |
| ACATCATA | 0.249 ± 0.038 |
| CATATTAA | 0.297 ± 0.012 |
| AATGTATA | 0.279 ± 0.074 |
| TCCGCACA | -0.187 ± 0.04 |
| CCCAAGTC | -0.185 ± 0.0086 |
| CTTTTTTC | 0.127 ± 0.031 |

| Sequence | PBM 8-mer E-score |
| --- | --- |
| ATGATGTA | 0.171 ± 0.12 |
| AATACACG | 0.256 ± 0.027 |
| TATATATA | 0.228 ± 0.091 |
| GACACCAA | -0.0812 ± 0.037 |
| CACATACG | 0.0977 ± 0.026 |
| CCATGTTA | 0.109 ± 0.039 |
| CCCCGAAA | -0.0496 ± 0.15 |
| ACTCCAGA | -0.0288 ± 0.033 |
| CTAATACC | 0.0669 ± 0.08 |
| GTACAAAC | 0.116 ± 0.0057 |
| ACCTGGCG | -0.256 ± 0.014 |
| GGACTGTA | 0.00313 ± 0.055 |
| ACGTGAAC | 0.0624 ± 0.078 |
| CCTTATTC | -0.029 ± 0.059 |
| TATGGTAA | 0.108 ± 0.0077 |
| ATCATAAT | 0.288 ± 0.047 |
| GAATCACA | -0.0241 ± 0.022 |
| ATCACCAG | -0.0679 ± 0.034 |
| GTGAGTGA | -0.073 ± 0.17 |
| AAGTCTTC | 0.0741 ± 0.052 |
| AACATATA | 0.286 ± 0.079 |
| GGAGCCCA | -0.156 ± 0.11 |
| GTGTAAAA | 0.113 ± 0.016 |
| CGTCTACA | -0.0683 ± 0.077 |
| TAACGAGA | 0.263 ± 0.054 |

| Sequence | PBM 8-mer E-score |
| --- | --- |
| GCTGATTA | 0.292 ± 0.073 |
| AAACGAGA | 0.18 ± 0.13 |
| GATTAGAA | 0.0438 ± 0.032 |
| ACACGCGA | 0.15 ± 0.0033 |
| ACACTGTG | 0.0421 ± 0.2 |
| CCTCCTAC | -0.0317 ± 0.12 |
| GGTGAAAA | -0.0373 ± 0.0061 |
| AACTTATG | 0.0994 ± 0.081 |
| ATACATTC | 0.244 ± 0.0028 |
| AACTGGCG | -0.0858 ± 0.061 |
| AAAAAACA | 0.272 ± 0.11 |
| CCGTGCGC | -0.143 ± 0.07 |
| CTCTACCC | 0.0459 ± 0.077 |
| TGCTTAAA | 0.024 ± 0.12 |
| CAAACGGC | -0.242 ± 0.0069 |
| CTTTCCTA | -0.0321 ± 0.019 |
| TAAATGTA | 0.285 ± 0.01 |
| AACATTGT | 0.236 ± 0.013 |
| ACCGCGTC | -0.131 ± 0.011 |
| AGCGTTGC | -0.0889 ± 0.092 |
| GTCTATAA | 0.181 ± 0.04 |
| GTTTGAAA | 0.237 ± 0.022 |
| ATATGTGG | 0.261 ± 0.098 |
| ACTATGCT | 0.231 ± 0.07 |
| AAACGGCC | 0.294 ± 0.093 |

| Sequence | PBM 8-mer E-score |
| --- | --- |
| AAATTATG | 0.211 ± 0.015 |
| AACCCATC | -0.108 ± 0.085 |
| CTATATTA | 0.199 ± 0.042 |
| ACTTTGAT | 0.142 ± 0.062 |
| AAGATAAC | 0.172 ± 0.07 |
| AGTTAGTA | 0.27 ± 0.033 |
| CTACATAG | 0.138 ± 0.14 |
| AGATACAG | 0.218 ± 0.024 |
| ATCGTAAT | 0.255 ± 0.0089 |
| AAGTGTGA | 0.0524 ± 0.053 |
| AATATTAT | 0.25 ± 0.026 |
| GACATGGC | 0.0454 ± 0.031 |
| GGTGCAAA | 0.0271 ± 0.074 |
| AACCGCAC | 0.0872 ± 0.056 |
| ACGGTGCG | -0.17 ± 0.023 |
| CTAACGCC | -0.0238 ± 0.038 |
| ACGTGTAG | 0.19 ± 0.087 |
| GTCGTACA | 0.242 ± 0.13 |
| GACATGTC | -0.00641 ± 0.13 |
| AACAATTG | 0.131 ± 0.0086 |
| AATGAAAT | 0.0911 ± 0.04 |
| CTAACATC | 0.042 ± 0.045 |
| AACATGCA | 0.206 ± 0.1 |
| CACATATC | 0.149 ± 0.067 |
| AGGTGGTG | 0.0398 ± 0.076 |

| Sequence | PBM 8-mer E-score |
| --- | --- |
| ATTATTTG | 0.212 ± 0.051 |
| AAAAACGG | -0.048 ± 0.14 |
| CATTCGGG | -0.0351 ± 0.075 |
| AATGAATA | 0.275 ± 0.093 |
| CGGTACAC | -0.0567 ± 0.015 |
| AGCTCCTG | -0.171 ± 0.17 |
| AGCGTGAT | 0.25 ± 0.013 |
| ATAACATG | 0.199 ± 0.064 |
| AGCACGTC | -0.139 ± 0.096 |
| TACGTGAA | 0.144 ± 0.01 |
| ATCCGGTA | -0.00311 ± 0.041 |
| CACATGTA | 0.347 ± 0.045 |
| AGTCCTAG | -0.0808 ± 0.069 |
| GTGTGTTA | 0.268 ± 0.0066 |
| CTAAAGTA | 0.00517 ± 0.053 |
| CGCACTAG | -0.0251 ± 0.025 |
| CATATTTA | 0.288 ± 0.0037 |
| CCTTGCGC | -0.034 ± 0.012 |
| ATGCGGGG | -0.0713 ± 0.071 |
| CCTGAAAG | 0.0218 ± 0.0043 |
| AATAGTAT | 0.24 ± 0.012 |
| CAAGCTGA | -0.175 ± 0.11 |
| AACACGTA | 0.218 ± 0.0095 |
| ATTTGTAC | 0.176 ± 0.038 |
| GGAATCGA | -0.191 ± 0.065 |

| Sequence | PBM 8-mer E-score |
| --- | --- |
| CACCCGGG | -0.361 ± 0.014 |
| ATCCTAAG | -0.054 ± 0.025 |
| ATCTACAA | 0.126 ± 0.062 |
| ATGCCCGG | -0.241 ± 0.076 |
| CATTAGTA | 0.0251 ± 0.027 |
| GGCGGGAA | -0.0111 ± 0.026 |
| ATCGCGCG | 0.0373 ± 0.16 |
| GCACATAA | 0.151 ± 0.038 |
| ATAAAAAC | 0.109 ± 0.079 |
| AACGAATC | 0.023 ± 0.089 |
| ACCCACGT | 0.341 ± 0.11 |
| TAGTGTGA | 0.15 ± 0.12 |
| ATCGGACG | -0.0422 ± 0.092 |
| TGCGGCAA | 0.0884 ± 0.051 |
| CATGTGAG | 0.216 ± 0.059 |
| AATATTGG | 0.101 ± 0.094 |
| ATTAATGG | 0.0317 ± 0.074 |
| CAGGCTCA | -0.0417 ± 0.019 |
| ATAATGTC | 0.0566 ± 0.18 |
| ATTAGATA | 0.262 ± 0.057 |
| CTATATAG | 0.134 ± 0.082 |
| ACAACCCC | 0.0696 ± 0.03 |
| AAACACGC | 0.198 ± 0.0045 |
| ATACACAC | 0.208 ± 0.053 |
| TAACTATA | 0.303 ± 0.0032 |

| Sequence | PBM 8-mer E-score |
| --- | --- |
| GATAAACA | 0.136 ± 0.05 |
| ATAATCAA | 0.0671 ± 0.022 |
| GCATCATA | 0.274 ± 0.019 |
| GCAAGGCA | 0.0264 ± 0.067 |
| ATGTAGAG | 0.04 ± 0.13 |
| TCAGGTAA | 0.0683 ± 0.047 |
| CAAGCCAA | -0.034 ± 0.1 |
| ATATCATG | 0.175 ± 0.056 |
| ATGGGCGC | -0.129 ± 0.1 |
| AGATGTGC | -0.0232 ± 0.13 |
| ACATGTCG | 0.189 ± 0.086 |
| ACATGCTC | 0.237 ± 0.091 |
| CTGATGTA | -0.0502 ± 0.023 |
| GTATTATA | 0.256 ± 0.063 |
| ACGTTATG | 0.282 ± 0.057 |
| AGCTCTTG | 0.00816 ± 0.055 |
| GGTATTTA | 0.173 ± 0.045 |
| CTAGCGAA | -0.129 ± 0.063 |
| ATTCGACG | 0.0309 ± 0.1 |
| ATCATAAG | 0.19 ± 0.028 |
| GCCGTACA | 0.042 ± 0.14 |
| ATAATACC | 0.261 ± 0.049 |
| CTAAGTGC | -0.0257 ± 0.067 |
| CTATATGC | 0.238 ± 0.043 |
| GGGGTACC | -0.196 ± 0.038 |
